# Data from PubChem BioAssay (NCATS).
# Inconclusive results are not listed. Calls of active or inactive are those of the source. Calls follow the shape of the dose curve; as a rule, active = well fitted inhibition curve with a large enough effect; inconclusive = small, poorly fitted or top-dose-only effect; inactive = no such curve, though single readings can be large or run the other way.
# Test: Primary qHTS for inhibitors of La Crosse Virus (LACV) - induced cell death in SH-SY5Y cells (AID 1508616);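 also: top concentration of the series differs between compounds; 0% = infected DMSO wells and 100% = uninfected DMSO wells; higher means more rescue of cells from virus-induced death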
# Conditions: SH-SY5Y LACV cytopathicity rescue, ATP luminescence, 6 d; series mostly up to 4.29 µM; activity change: at the top concentration
# Description: Assay Provider: Karin Peterson Ph.D.
# National Institute of Allergy and Infection Diseases, National Institute of Health
# La Crosse Virus (LACV) is a California serogroup mosquito-borne arbovirus, family Peribunyaviridae, which is an endemic pathogen in North America and can induce a rare, life-threatening neurological disease in children. LACV was first isolated in the early 1960s, from a summer "rural encephalitis" case in La Crosse, Wisconsin, USA. Since then, LACV encephalitis cases have been found in more than twenty states, with most cases in the Mississippi and Ohio River basins. The life cycle of LACV is maintained between the vector, the eastern tree-hole mosquito Aedes triseriatus, and vertebrate hosts including eastern gray squirrels (Sciurus carolinensis) and chipmunks (Tamiasstriatus grinseus). […] Most LACV infections in humans are asymptomatic or induce mild clinical symptoms of fever, headache, lethargy and vomiting. However, in some cases LACV can cause severe neuroinvasive disease, including encephalitis, meningitis, and meningoencephalitis, requiring hospitalization. To date, there is neither a licensed vaccine nor a Food and Drug Administration (FDA) approved antiviral therapy available to prevent or treat LACV encephalitis. The primary treatment for viral encephalitis is palliative care due to the lack of therapeutics. In the current study, we conducted a screen of 4,096 FDA approved and bioactive small molecules against LACV, by screening for rescue of LACV-induced cell death in SH-SY5Y cells.
# LACV-induced cytopathicity assay
# SEQUENCE No. (1,2, 3, etc.); […] (e.g., Cells, Incubation, Reagent, etc.); VALUE and DESCRIPTION.
# 1. Reagent; 2 uL; Cell solution.
# 3. Compounds; 23nL; Compound library
# 4. Reagent; 12 uL; LACV virus
# 6. Reagent; 24 uL; ATPLite (PerkinElmer)
# 7. Time; 5 min; Room temperature
# 8. Detection; Luminescence; View
# NOTES (numbers refer to sequence above)
# 1. Seed 6000 SH-SY5Y cells (ATCC CRL-2266) in 2 microL/well media (DMEM/F12 10% FBS, 1x L-Glutamine, 1x Pyruvate, 1x NEAA, 1x Pen/Strep) in 384-well assay plates (tissue culture treated, white, solid bottom).
# 2. Incubate at 37 degrees C with 5% CO2 for 24 hr.
# 3. Dispense 23 nL/well compounds in DMSO via pin transfer.
# 4. Dispense 12 microL/well of LACV (LACV/human/1978) in media at 0.01 MOI.
# 5. Incubate at for 6 days at 37C 5% CO2
# 6. Dispense 24 microL/well of ATPLite 1step Luminescence assay system (PerkinElmer).
# 7. Incubate for 5 min at room temperature.
# 8. Read luminescence signal (Viewlux plate reader, PerkinElmer). Data was normalized with DMSO control wells containing LACV as 0%, and DMSO control wells without virus as 100%.
row,Structure (SMILES),activity change
1,Oc1ccc(Cl)c2cccnc12,-33.3% (inactive)
2,CN1C2CCC1CC(OC(=O)c1c[nH]c3ccccc13)C2 (stereo not given),10.1% [at 9.63 µM] (inactive)
3,CC1(C)O[C@@H]2C[C@H]3[C@@H]4C[C@H](F)C5=CC(=O)CC[C@]5(C)[C@H]4[C@@H](O)C[C@]3(C)[C@]2(C(=O)CO)O1,7.96% (inactive)
4,O=C1OC(c2ccc(O)cc2)(c2ccc(O)cc2)c2ccccc21,-9.01% (inactive)
5,CC(O)C(=O)O (stereo not given),-0.89% (inactive)
6,OC(CCN1CCCCC1)(c1ccccc1)c1ccccc1,8.16% (inactive)
7,Oc1cc(O)c2c(c1)O[C@H](c1ccc(O)c(O)c1)[C@H](O)C2,4.94% (inactive)
8,CO/N=C1\CN(c2nc3c(cc2F)c(=O)c(C(=O)O)cn3C2CC2)CC1CN (stereo not given),12.1% (inactive)
9,COC(=O)C1=C(C)NC(C)=C(C(=O)O[C@@H]2CCCN(Cc3ccccc3)C2)[C@@H]1c1cccc([N+](=O)[O-])c1,-18.8% (inactive)
10,CCCCCCCCCCOCC(O)CN (stereo not given),-5.63% (inactive)
11,CN(C)C(=S)SC(=S)N(C)C,-8.95% (inactive)
12,CCCSS/C(CCO)=C(\C)N(C=O)Cc1cnc(C)nc1N,7.99% (inactive)
13,O=C(Nc1ccc(Oc2ccc(Cl)cc2)c(Cl)c1)c1cc(I)cc(I)c1O,15.6% (inactive)
14,CN(C)CC/C=C1/c2ccccc2COc2ccc(CC(=O)O)cc21,-2.47% (inactive)
15,O=C(CCCN1CCC(O)(c2ccc(Br)cc2)CC1)c1ccc(F)cc1,-21.6% (inactive)
16,CCCN1CCCC[C@H]1C(=O)Nc1c(C)cccc1C,-15.3% (inactive)
17,CCOC(=O)OC(C)OC1=C(C(=O)Nc2ccccn2)N(C)S(=O)(=O)c2ccccc21 (stereo not given),-6.44% (inactive)
18,C=C1C[C@H]2[C@@H]3C=C(C)C4=CC(=O)CC[C@]4(C)[C@H]3CC[C@]2(C)[C@@]1(OC(C)=O)C(C)=O,42.1% (inactive)
19,CN(C/C=C/c1ccccc1)Cc1cccc2ccccc12,5.77% (inactive)
20,C#C[C@]1(O)CC[C@H]2[C@@H]3CCC4=CC(=O)CC[C@@H]4[C@H]3CC[C@@]21C,1.76% (inactive)

row,Structure (SMILES),activity change
1,C[C@]12CCC(=O)C=C1CC[C@H]1[C@@H]3CC[C@](O)(C(=O)CO)[C@@]3(C)C[C@H](O)[C@@]12F,0.494% (inactive)
2,CC/C(=C(/CC)c1ccc(O)cc1)c1ccc(O)cc1,3.02% (inactive)
3,C[C@]12C=CC(=O)C=C1[C@@H](F)C[C@@H]1[C@@H]2[C@@H](O)C[C@@]2(C)[C@H]1CC[C@]2(O)C(=O)CO,35.9% (inactive)
4,O=C(OCCOCCO)c1ccccc1Nc1cccc(C(F)(F)F)c1,6.15% (inactive)
5,CN1CCC[C@@H]1c1cccnc1,3.29% (inactive)
6,CCC(NC(C)C)C(O)c1ccc(O)c(O)c1 (stereo not given),-18.4% [at 9.63 µM] (inactive)
7,CCOc1ccc2nc3cc(N)ccc3c(N)c2c1,-4.63% (inactive)
8,CCN(CC)CCOC(=O)C(c1ccccc1)C1CCCCC1 (stereo not given),9.67% (inactive)
9,CC(=O)OCC(=O)NCCCOc1cccc(CN2CCCCC2)c1,16.5% (inactive)
10,N[C@H](CO)C(=O)O,15.8% [at 9.63 µM] (inactive)
11,COc1ccc(CN2CCN(C(c3ccc(F)cc3)c3ccc(F)cc3)CC2)c(OC)c1OC,3.75% (inactive)
12,NC(CS)C(=O)O (stereo not given),-5.46% (inactive)
13,CC(C)COC(=O)c1ccc(N)cc1,12.9% (inactive)
14,Oc1c(Cl)cc(Cl)cc1Sc1cc(Cl)cc(Cl)c1O,2.94% (inactive)
15,CCCC(=O)O[C@]1(C(=O)CO)CC[C@H]2[C@@H]3CCC4=CC(=O)CC[C@]4(C)[C@H]3[C@@H](O)C[C@@]21C,8.84% (inactive)
16,CCOC(=O)COc1ccc2c(C)c(CCN(CC)CC)c(=O)oc2c1Cl,4.99% (inactive)
17,Cc1ccc(Nc2c(F)cccc2Cl)c(CC(=O)O)c1,-2.77% (inactive)
18,c1ccc(OCc2ccc(CCCN3CCOCC3)cc2)cc1,-2.29% (inactive)
19,CC(=O)O[C@H]1C[C@@H]2CC[C@@H]3[C@H](CC[C@@]4(C)[C@H]3C[C@H]([N+]3(C)CCCCC3)[C@@H]4OC(C)=O)[C@@]2(C)C[C@@H]1[N+]1(C)CCCCC1,-3% [at 9.63 µM] (inactive)
20,C[C@@H]1C[C@H]2[C@@H]3C[C@H](F)C4=CC(=O)C(Cl)=C[C@]4(C)[C@@]3(F)[C@@H](O)C[C@]2(C)[C@@]1(O)C(=O)CO,76.5% (inactive)
